Experimental data reported in PubChem BioAssay AID540317 (National Center for Advancing Translational Sciences (NCATS), 2011).
Hit rate of the full screen: of about 390,000 compounds, about 2,200 (0.56%) were called active. Roughly 3% stayed inconclusive and do not appear here. This excerpt belongs to a sample that is enriched for actives. Values without a mark were called inactive. Calls follow the shape of the dose curve; as a rule, active = well fitted inhibition curve with a large enough effect; inconclusive = small, poorly fitted or top-dose-only effect; inactive = no such curve, though single readings can be large or run the other way.
Also: nearly all actives have a fitted effect of over 70% in size.
Potency is read from the fitted curve at half-maximal effect.

These compounds were tested against Chromobox protein homolog 1 (Homo sapiens) (UniProt P83916) (assay: HTS for Inhibitors of HP1-beta Chromodomain Interactions with Methylated Histone Tails). Conditions: AlphaScreen HP1-beta / biotin-H3K9me3 peptide binding; series mostly up to 114 µM; activity change, negative = inhibition: at the top concentration.
Chromobox protein homolog 1 (Homo sapiens), sequence (P83916 whole entry, looked up): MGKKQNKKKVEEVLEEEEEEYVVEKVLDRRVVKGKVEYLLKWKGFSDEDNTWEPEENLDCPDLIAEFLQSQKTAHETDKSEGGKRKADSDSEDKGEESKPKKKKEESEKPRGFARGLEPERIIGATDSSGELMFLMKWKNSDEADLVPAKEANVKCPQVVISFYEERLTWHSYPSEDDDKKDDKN
Summary of the method: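 AlphaScreen: HP1-beta (50 nM) preformed 30 min with biotin-H3(1-18)K9me3 peptide (50 nM) in PBS pH 7.4, 0.01% Tween-20. Compound added for 30 min at RT, then streptavidin donor/nickel chelate acceptor beads (10 ug/mL) for 30 min.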
With `Oc1ccc(CNc2ccccc2O)cc1` the Potency was 50.1 µM (active).
`C=C(C)C(=O)Nc1cccc(C2=NOC3(C2)C[C@H](C(N)=O)N(C(=O)C(c2ccccc2)c2ccccc2)C3)c1` (stereo not given in full) was tested, and the Potency was 12.6 µM (active).
In the case of `O=S(=O)(NCCS(=O)(=O)N1CCN(c2ccccc2)CC1)c1ccc(Cl)cc1`, the “activity change, negative = inhibition” value is reported as 22.9% [at 57 µM].
In the case of `COc1cccc(NCCC(=O)c2cccc([N+](=O)[O-])c2)c1`, the Potency is reported as 79.4 µM (active).
With `Cc1ccc(CNC(=O)CSc2c(C)cnc3c2c(=O)n(C)c(=O)n3C)cc1` the “activity change, negative = inhibition” value was 31.3%.
With `Cc1cc(C)c(C=NNc2nc3c([nH]2)c(=O)n(C)c(=O)n3C)c(C)c1` the “activity change, negative = inhibition” value was 8.59% [at 57 µM].
For `CCOC(=O)c1cc2c(=O)n3ccccc3nc2n(CC2CCCO2)c1=NC(=O)c1ccccc1F` (stereo not given), the “activity change, negative = inhibition” value was 33.6%.
In the case of `COc1ccc(CNC(=O)CCc2c(C)nn(-c3ccc(N4CCCC4)nn3)c2C)cc1`, the “activity change, negative = inhibition” value is reported as 59.8%.
For `CCN(C(=O)CSc1nnc(C)n2c1cc1occc12)c1ccccc1`, the “activity change, negative = inhibition” value was 21.5%.
In the case of `C/C=C(\C)C(=O)N1CC2(CC(c3cccc(NC(=O)CCCCC)c3)=NO2)C[C@@H]1C(N)=O` (stereo not given in full), the “activity change, negative = inhibition” value is reported as 13.4%.
In the case of `COc1ccc(-c2nc3scc(CCNS(=O)(=O)c4cc(F)ccc4OC)n3n2)cc1OC`, the “activity change, negative = inhibition” value is reported as -5.93%.
In the case of `COc1cc(/C=C/C(=O)O)cc(S(=O)(=O)Nc2ccccc2C(=O)NCCc2ccccc2)c1OC`, the “activity change, negative = inhibition” value is reported as 4.3%.
With `CCn1c2ccccc2c2nnc(N3CCN(c4cc(C)ccc4C)CC3)nc21` the “activity change, negative = inhibition” value was 20.6%.
In the case of `CC1CCc2noc(NC(=O)c3ccc([N+](=O)[O-])cc3)c2C1` (stereo not given), the “activity change, negative = inhibition” value is reported as 61.7%.
With `COc1ccc(S(=O)(=O)NC(C)C(=O)N2CCCCCC2)cc1` (stereo not given) the “activity change, negative = inhibition” value was 22.8%.
For `Cc1ccc(S(=O)(=O)N2CCN(c3nc(-n4cnc5ccccc54)nc4ccccc34)CC2)cc1`, the “activity change, negative = inhibition” value was 5.58%.
For `O=[N+]([O-])c1ccc(N2CCN(c3ccc(O)cc3)CC2)c(Cl)c1`, the Potency was 50.1 µM (active).
With `O=C(C1CCC1)N1CCN(S(=O)(=O)c2ccc([N+](=O)[O-])cc2)CC1` the “activity change, negative = inhibition” value was 31.4%.
`COc1ccc(Br)cc1/C=N/Nc1ccc(S(=O)(=O)Nc2ccccc2C(=O)O)cc1[N+](=O)[O-]` was tested, and the Potency was 22.4 µM (active).
`Nc1[nH][nH]c(=O)c1N=Nc1ccc2c(c1)OCO2` was tested, and the “activity change, negative = inhibition” value was 3.77%.
In the case of `O=C(Cn1ncn2nc(-c3cccs3)cc2c1=O)NCc1cccc(Br)c1`, the “activity change, negative = inhibition” value is reported as 38.2%.
`Cc1cc(F)ccc1NC(=S)NCCc1ccccc1` was tested, and the “activity change, negative = inhibition” value was 36.4%.
`CCc1cnc2c(c1SCC(=O)N1CCC(C)CC1)c(=O)n(C)c(=O)n2C` was tested, and the “activity change, negative = inhibition” value was 1.69%.
`C=CCN(CC=C)CCOc1ccccc1[N+](=O)[O-]` was tested, and the Potency was 39.8 µM (active).
For `Oc1c(CN2CCOCC2)ccc(CN2CCOCC2)c1O`, the Potency was 15.8 µM (active).
For `COc1ccc(/C=C/c2noc(-c3ccccc3O)n2)cc1OC`, the “activity change, negative = inhibition” value was 14%.
For `Cc1ccccc1CNC(=O)CCCn1nc(C)c2sc3ccccc3c2c1=O`, the “activity change, negative = inhibition” value was 47.8%.
`COc1ccc(CCNc2ncnc3c2cnn3-c2ccc(C)cc2)cc1` was tested, and the “activity change, negative = inhibition” value was 30.8%.
In the case of `Cc1ccc(-c2nc3ccccn3c2Nc2ccc(F)cc2)o1`, the “activity change, negative = inhibition” value is reported as 17.1%.
`COCCCn1c(SCC(=O)Nc2ccccc2)nnc1-c1ccncc1` was tested, and the “activity change, negative = inhibition” value was 3.76%.
In the case of `CCCN1CCN(CCCNC(=O)Cn2nc(CC)n3c(cc4occc43)c2=O)CC1`, the “activity change, negative = inhibition” value is reported as 29.7%.
In the case of `COCCCn1c(Cc2csc(Nc3cccc(Cl)c3)n2)nnc1SCC(=O)OC1CCCCC1`, the Potency is reported as 50.1 µM (active).
For `COc1ccc(C2CC(O)(c3ccccc3)Oc3cc(C)cc(C)c32)cc1` (stereo not given), the “activity change, negative = inhibition” value was 36.4%.
With `Cc1ccc(CNC(=O)C2(C(F)(F)F)C/C(=C\CCO)CCCO2)o1` (stereo not given) the “activity change, negative = inhibition” value was 49.9%.
With `CSC1=N/C(=C\C=C\c2cccs2)C(=O)S1` the Potency was 28.2 µM (active).
In the case of `CC(Sc1oc(-c2ccco2)nc1S(=O)(=O)c1ccc(Br)cc1)c1ccccc1` (stereo not given), the “activity change, negative = inhibition” value is reported as 5.19%.
In the case of `Cc1cc(C)cc(C(=O)N2CCN=C2SCc2ccc([N+](=O)[O-])cc2)c1`, the “activity change, negative = inhibition” value is reported as -0.188%.
In the case of `COC(=O)c1ccccc1NS(=O)(=O)c1ccc2c(c1)CCCN2C(C)=O`, the “activity change, negative = inhibition” value is reported as 21.1%.
In the case of `COc1ccc(CCC(=O)NCCc2csc(-c3ccc(Cl)cc3)n2)cc1`, the “activity change, negative = inhibition” value is reported as 9.83% [at 57 µM].
For `S=C(Nc1ccc(Cl)cc1Cl)N1CCCC1`, the “activity change, negative = inhibition” value was 27.6%.
For `CCCCNC(=S)N/N=C1\CCCCc2ccccc21`, the “activity change, negative = inhibition” value was -0.0404%.
With `O=S(=O)(c1ccc(Cl)cc1)c1nnn2c1nc(NC1CCCC1)c1sccc12` the “activity change, negative = inhibition” value was 20.5%.
In the case of `COc1ccc(OCc2n[nH]c(=S)n2N)cc1`, the Potency is reported as 10 µM (active).
For `COc1ccc(CN2CCC(=O)c3ccccc3S2(=O)=O)cc1`, the “activity change, negative = inhibition” value was 34.2%.
`CCCCCCC1(C)NC(c2ccc3c(c2)OCO3)=CC(c2ccccc2O)N1` (stereo not given) was tested, and the “activity change, negative = inhibition” value was 0.409% [at 57 µM].
In the case of `COc1ccc(-c2cccc(NS(=O)(=O)c3cc(C)c(OC)c(C)c3C)c2)nn1`, the “activity change, negative = inhibition” value is reported as 21.1% [at 57 µM].
With `CC/C=C/C(=O)N1CC2(CC(c3cccc(NC(=O)CC)c3)=NO2)C[C@H]1C(N)=O` (stereo not given in full) the “activity change, negative = inhibition” value was 67.8%.
For `NS(=O)(=O)c1ccc(NC(=O)CSc2nnc3c(n2)[nH]c2ccccc23)cc1`, the “activity change, negative = inhibition” value was 58.7%.
For `COc1ccc(Cl)cc1NC(=O)CCS(=O)(=O)c1ccc(Br)cc1`, the Potency was 12.6 µM (active).
In the case of `CC(=O)Oc1ccc(C(C)=O)c2c1OCCO2`, the “activity change, negative = inhibition” value is reported as 12.1%.
